Results filed as inconclusive are left out. Calls of active or inactive are those of the source. Rule for the calls: active = hit-call score of the fitted dose curve at least 0.9, where 1 is the maximum; inconclusive = response in the unintended direction; inactive = score below 0.9.
Assay: Tanguay_ZF_120hpf_CIRC_legacy: (Legacy) Oregon State University Tanguay Lab 120 Hour Post-fertilization zebrafish Assay for Circulatory Malformation (AID 2283651)
Procedure: Tanguay_ZF_120hpf_legacy is a whole embryo, multiplexed endpoint assay using zebrafish larvae exposed for 120 hours post fertilization on a 96-well plate.Tanguay_ZF_120hpf_CIRC_legacy is one of one assay component(s) measured or calculated from the Tanguay_ZF_120hpf_legacy assay. It is designed to make measurements of zebrafish development as detected with brightfield microscopy of developing zebrafish embryos.Data from the assay component Tanguay_ZF_120hpf_CIRC_legacy was analyzed into 1 assay endpoints. This assay endpoint, Tanguay_ZF_120hpf_CIRC_legacy, was analyzed in the positive analysis fitting direction relative to DMSO as the negative control and baseline of activity. Using a type of morphology reporter, gain-of-signal activity can be used to understand changes in developmentals as they relate to the whole embryo. To generalize the intended target to other relatable targets, this assay endpoint is annotated to the zebrafish development intended target family, where the subfamily is angiogenesis.
Zebrafish husbandry: Tropical 5D wild-type adult zebrafish were housed in at an approximate density of 1000 per 100 gallon tank at the Sinnhuber Aquatic Research Laboratory, Oregon State University, Corvallis, OR. Each tank was kept at standard laboratory conditions of 28C on a 14-h light/10-h dark photoperiod in fish water consisting of reverse osmosis water supplemented with a commercially available salt (Instant Ocean). Spawning funnels were placed into the tanks the night prior, and embryos were collected and staged. To increase bioavailability, the chorion was enzymatically removed using pronase (63.6mg/ml, >/= 3.5U/mg, Sigma-Aldrich: P5147) at 4 hours post fertilization (hpf) using a custom automated dechorionator.Chemical exposures: Six hpf dechorionated embryos were placed 1 embryo per well in a 96-well plate prefilled with 90 ul of EM using automated embryo placement systems (AEPS). Ten microliters of each row of dilution plate 2 was added to 2 exposure plates. The final DMSO concentration used was 0.64% (vol/vol). Thirty-two embryos were also exposed to 5uM trimethyltin chloride (positive control). Plates were sealed to prevent evaporation and foil covered to reduce light exposure and kept in a 28C incubator. Embryos were statically exposed until 120 hpf. At 24 hpf, embryos were assessed for photomotor response using a custom photomotor response analysis tool (PRAT) and for developmental toxicity endpoints (MO24: mortality at 24 hpf, DP: developmental progression, SM: spontaneous movement, and NC: notochord distortion). At 120 hpf, locomotor activity was measured using Viewpoint Zebralab and assessed for 18 endpoints. Zebrafish acquisition and analysis program (ZAAP), a custom program designed to inventory, acquire, and manage zebrafish data, was used to collect developmental endpoints as either present or absent (i.e., binary responses were recorded). If mortality occurred for an embryo (at either 24 or 120 hpf), the non-mortality endpoints were not measured.

| SMILES | outcome |
| --- | --- |
| Cc1ccccc1Cl | inactive |
| Cc1cccc(C)c1O | inactive |
| CC(=O)C(C)=CC1C(C)=CCCC1(C)C (stereo not given) | inactive |
| Cc1ccc2ncccc2c1 | inactive |
| Cc1oc(-c2ccccc2)nc1CCOc1cccc2c1ccn2CCC(=O)O | inactive |
| Nc1ccc(S(=O)(=O)c2ccc(N)cc2)cc1 | inactive |
| CCOC(=O)C(C)(C)Oc1ccc(Cl)cc1 | inactive |
| CN1CCN(Cc2cc(-c3ccc4[nH]c(=O)oc4c3)co2)[C@@H](c2ccc(F)cc2)C1 | inactive |
| O=C(OCCCCCOC(=O)c1ccccc1)c1ccccc1 | inactive |
| C=CCOC(=O)c1ccccc1C(=O)OCC=C | inactive |
| O=C(O)Cc1ccccc1Nc1c(Cl)cccc1Cl | inactive |
| O=C(N[C@@H](Cc1ccccc1)[C@@H](O)C(=O)N1C[C@@H](O)[C@@H](O)C1)c1cc2cc(Cl)ccc2[nH]1 | inactive |
| CN1CCCC1=O | inactive |
| CCCCCCCCCCCCCO | inactive |
| O=C(O)CCCCC(=O)O | inactive |
| CN[C@H]1CC[C@@H](c2ccc(Cl)c(Cl)c2)c2ccc(S(N)(=O)=O)cc21 | inactive |
| CC1=C(/C=C/C(C)=C/C=C/C(C)=C/CO)C(C)(C)CCC1 | inactive |
| CCCCCCCCCCCCCCCC | inactive |
| Cc1ccc(N(C)C)cc1 | inactive |
| CC(C)(C)c1cc(O)c(C(C)(C)C)cc1O | inactive |

| SMILES | outcome |
| --- | --- |
| Cc1cc(NC(=O)C(=O)O)cc(C)c1Oc1ccc(O)c2c1CCC2 | inactive |
| C[C@]12C=CC(=O)C=C1CC[C@@H]1[C@@H]2C(=O)C[C@@]2(C)[C@H]1CC[C@]2(O)C(=O)CO | inactive |
| FC(F)(F)C(F)(F)C(F)(F)C(F)(F)C(F)(F)C(F)(F)CCI | inactive |
| COc1ccc2c(c1)c(CC(=O)O)c(C)n2C(=O)c1ccc(Cl)cc1 | inactive |
| Cc1ccc(C)c(O)c1C | inactive |
| CCCCCCOCCO | inactive |
| CCCCOC(=O)CCCCCCCCC(=O)OCCCC | inactive |
| Cc1cccc([N+](=O)[O-])c1C | inactive |
| CCOc1ccc2c(c1)C(C)=CC(C)(C)N2 | inactive |
| Cc1ccc(C(C)C)c(O)c1 | inactive |
| CC1(C)CC(N=C=O)CC(C)(CN=C=O)C1 (stereo not given) | inactive |
| O=[N+]([O-])C(CO)(CO)CO | inactive |
| CC(=O)OC/C=C(\C)CCC=C(C)C | inactive |
| COc1cc(-c2nc(NC(=O)c3cc4cc(C)cc(C)c4n3CC(=O)O)sc2CCC2CCCCC2)c(OC)cc1Cl | inactive |
| C=CCc1ccc(O)c(OC)c1 | inactive |
| NCC1(Cc2noc(=O)[nH]2)CCCCC1 | inactive |
| CCCCCCCCCCO | inactive |
| Cc1cc(=O)[nH]c(=S)[nH]1 | inactive |
| Nc1nc(N)c2nc(CNc3ccc(C(=O)N[C@@H](CCC(=O)O)C(=O)O)cc3)cnc2n1 | inactive |
| COc1ccc(S(=O)(=O)N2C(=O)[C@@](c3ccccc3OC)(N3C[C@H](O)C[C@H]3C(=O)N(C)C)c3cc(Cl)ccc32)c(OC)c1 | inactive |
